In ChEMBL document CHEMBL3988442, “University of Dundee, Small-Polar-MMV Screening Library” (2021):
For some assays here: Results with a measured potency or affinity are listed apart.

Columns and labels:
Parameters in all cases: scale not given: direction of the effect not stated beside the values
[1] = target: Protein translocase subunit SecA (Escherichia coli (strain K12)) (UniProt P10408); experiment: Assay to Identify E. coli SecA ATPase Inhibitors; assay type: functional; conditions: 30 µM
Chain of Protein translocase subunit SecA (Escherichia coli (strain K12)) (P10408 whole entry): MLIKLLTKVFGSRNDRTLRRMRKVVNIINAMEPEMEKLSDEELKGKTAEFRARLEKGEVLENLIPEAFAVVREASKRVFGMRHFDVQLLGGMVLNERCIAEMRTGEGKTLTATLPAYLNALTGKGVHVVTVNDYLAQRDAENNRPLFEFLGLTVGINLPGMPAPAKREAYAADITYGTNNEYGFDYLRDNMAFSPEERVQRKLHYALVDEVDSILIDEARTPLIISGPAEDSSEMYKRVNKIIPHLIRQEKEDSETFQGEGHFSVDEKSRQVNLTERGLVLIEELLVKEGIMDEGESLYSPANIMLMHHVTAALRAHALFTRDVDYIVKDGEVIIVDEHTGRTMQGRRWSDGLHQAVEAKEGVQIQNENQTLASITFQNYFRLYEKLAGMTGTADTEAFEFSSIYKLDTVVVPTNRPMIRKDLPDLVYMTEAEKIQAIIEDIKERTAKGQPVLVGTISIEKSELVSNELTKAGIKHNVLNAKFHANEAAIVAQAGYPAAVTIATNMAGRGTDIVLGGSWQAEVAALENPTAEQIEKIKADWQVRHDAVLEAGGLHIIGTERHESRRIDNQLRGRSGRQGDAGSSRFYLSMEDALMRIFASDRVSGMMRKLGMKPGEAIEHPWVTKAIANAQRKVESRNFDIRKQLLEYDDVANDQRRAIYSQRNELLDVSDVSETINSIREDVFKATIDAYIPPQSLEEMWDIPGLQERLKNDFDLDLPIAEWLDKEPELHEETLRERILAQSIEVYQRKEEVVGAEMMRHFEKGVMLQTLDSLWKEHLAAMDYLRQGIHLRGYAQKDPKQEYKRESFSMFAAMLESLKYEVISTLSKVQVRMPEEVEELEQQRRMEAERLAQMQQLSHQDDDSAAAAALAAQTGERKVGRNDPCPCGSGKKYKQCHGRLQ

[2] = target: T1, Ubiquitin-activating enzyme e1, putative (Leishmania donovani (strain BPK282A1)) (UniProt E9BSI1); experiment: Leishmania donovani Ubiquitin Activating Enzyme (LdE1); assay type: functional; conditions: 30 µM
T1 sequence (whole entry): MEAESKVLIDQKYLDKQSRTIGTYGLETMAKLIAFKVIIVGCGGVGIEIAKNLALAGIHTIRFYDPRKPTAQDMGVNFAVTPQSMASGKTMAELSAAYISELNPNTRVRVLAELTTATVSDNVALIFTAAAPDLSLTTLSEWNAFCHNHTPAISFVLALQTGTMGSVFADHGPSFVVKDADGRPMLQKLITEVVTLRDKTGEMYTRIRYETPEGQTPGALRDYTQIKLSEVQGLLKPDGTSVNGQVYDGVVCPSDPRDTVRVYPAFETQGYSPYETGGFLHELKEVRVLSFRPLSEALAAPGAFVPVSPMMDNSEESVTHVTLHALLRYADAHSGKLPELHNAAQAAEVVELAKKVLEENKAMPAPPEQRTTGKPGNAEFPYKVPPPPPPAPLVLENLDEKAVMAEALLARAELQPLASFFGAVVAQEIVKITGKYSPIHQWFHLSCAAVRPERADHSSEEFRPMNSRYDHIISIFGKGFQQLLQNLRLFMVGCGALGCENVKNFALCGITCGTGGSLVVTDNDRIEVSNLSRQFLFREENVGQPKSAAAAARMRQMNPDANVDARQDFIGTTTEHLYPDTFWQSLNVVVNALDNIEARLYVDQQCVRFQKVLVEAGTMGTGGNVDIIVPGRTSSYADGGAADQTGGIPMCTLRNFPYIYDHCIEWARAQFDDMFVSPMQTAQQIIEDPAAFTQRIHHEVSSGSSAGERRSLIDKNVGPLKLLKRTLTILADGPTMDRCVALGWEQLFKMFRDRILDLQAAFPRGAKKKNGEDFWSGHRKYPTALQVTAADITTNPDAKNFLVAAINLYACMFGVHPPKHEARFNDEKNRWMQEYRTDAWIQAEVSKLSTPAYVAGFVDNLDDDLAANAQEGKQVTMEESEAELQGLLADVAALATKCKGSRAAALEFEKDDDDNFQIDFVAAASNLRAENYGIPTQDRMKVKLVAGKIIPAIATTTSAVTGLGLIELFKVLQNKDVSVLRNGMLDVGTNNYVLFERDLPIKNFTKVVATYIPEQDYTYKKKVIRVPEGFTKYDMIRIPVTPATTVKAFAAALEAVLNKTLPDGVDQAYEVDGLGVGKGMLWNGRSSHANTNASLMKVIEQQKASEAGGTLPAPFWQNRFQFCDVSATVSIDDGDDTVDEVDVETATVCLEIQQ

[3] = target: AMP-activated protein kinase, AMPK (Homo sapiens) (UniProt P54646+O43741+P54619+Q9UGJ0+Q9Y478+Q13131+Q9UGI9); experiment: AMP-dependent Kinase enzyme assay. An in vitro enzyme assay that detects ADP turnover that is directly proportional to AMPK activity. This uses naive AMPK that is activated during the assay with MK-8722; assay type: functional; conditions: 30 µM
[4] = target: Sialic acid-binding Ig-like lectin 9 (Homo sapiens) (UniProt Q9Y336); experiment: Hs-Siglec9 ALPHAscreen SOP 20170721; conditions: 10 µM
Chain of Sialic acid-binding Ig-like lectin 9 (Homo sapiens) (Q9Y336 whole entry): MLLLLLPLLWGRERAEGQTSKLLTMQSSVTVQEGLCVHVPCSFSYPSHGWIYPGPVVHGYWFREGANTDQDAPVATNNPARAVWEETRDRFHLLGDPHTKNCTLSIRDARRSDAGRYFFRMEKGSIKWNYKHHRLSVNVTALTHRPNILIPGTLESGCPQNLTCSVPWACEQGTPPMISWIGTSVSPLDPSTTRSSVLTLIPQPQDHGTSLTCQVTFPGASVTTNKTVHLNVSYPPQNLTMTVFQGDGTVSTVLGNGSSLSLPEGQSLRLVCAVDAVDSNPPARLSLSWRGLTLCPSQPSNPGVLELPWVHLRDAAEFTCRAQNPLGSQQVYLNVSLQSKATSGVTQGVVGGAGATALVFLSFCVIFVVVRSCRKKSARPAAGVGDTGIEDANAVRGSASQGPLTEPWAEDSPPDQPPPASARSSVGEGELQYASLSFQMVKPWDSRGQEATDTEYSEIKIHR

Trypanosoma cruzi = experiment: Trypanosoma cruzi phosphomannomutase and mannose-1-phosphate guanylyltransferase assay; assay type: functional; conditions: 10 µM
[5] = target: T2, Arginase-2, mitochondrial (Homo sapiens) (UniProt P78540); experiment: in vitro enzyme assay to detect the production of urea directly proportional to the activity of Arginase II; assay type: functional; conditions: 33.3 µM; note: in the data most compounds retested in dose-response had high values
T2 sequence (whole entry): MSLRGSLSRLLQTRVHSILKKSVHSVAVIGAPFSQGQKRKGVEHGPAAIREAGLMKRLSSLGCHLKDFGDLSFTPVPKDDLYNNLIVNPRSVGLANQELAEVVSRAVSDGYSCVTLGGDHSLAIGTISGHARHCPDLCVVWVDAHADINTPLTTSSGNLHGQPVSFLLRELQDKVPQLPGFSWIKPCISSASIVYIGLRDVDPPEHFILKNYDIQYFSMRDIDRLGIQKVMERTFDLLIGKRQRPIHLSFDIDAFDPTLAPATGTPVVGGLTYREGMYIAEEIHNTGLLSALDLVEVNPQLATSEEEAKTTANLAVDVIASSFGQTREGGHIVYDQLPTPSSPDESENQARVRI

[6] = target: T3, Proteasome subunit beta (Trypanosoma cruzi) (UniProt O96673); experiment: Trypanosoma cruzi proteasome chymotrypsin-like activity (TcProtChymo) assay.; note: in the data most compounds retested in dose-response had high values; assay type: functional; conditions: 9.37 µM
T3 sequence (whole entry): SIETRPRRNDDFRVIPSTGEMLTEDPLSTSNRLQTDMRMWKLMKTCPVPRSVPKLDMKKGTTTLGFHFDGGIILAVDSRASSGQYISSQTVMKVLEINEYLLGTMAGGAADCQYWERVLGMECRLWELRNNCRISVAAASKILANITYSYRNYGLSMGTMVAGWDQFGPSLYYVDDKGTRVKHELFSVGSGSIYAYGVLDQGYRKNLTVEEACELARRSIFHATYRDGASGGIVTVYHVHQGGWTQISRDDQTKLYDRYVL

Homo sapiens = species on record: Homo sapiens; experiment: To identify inhibition of the IFN signalling (Jak-Stat) pathway via expression of an eGFP reporter gene under the control of an IFN-stimulated response element (ISRE) containing MxA promoter.; assay type: functional; conditions: 30 µM
[7] = target: T4, Tyrosyl-tRNA synthetase, putative (Trypanosoma cruzi (strain CL Brener)) (UniProt Q4DSP6); experiment: Trypanosoma cruzi tyrosyl tRNA synthetase (TcYRS) _High Tyrosine SOP; assay type: functional; conditions: 30 µM; note: in the data most compounds retested in dose-response had high values
T4 sequence (whole entry): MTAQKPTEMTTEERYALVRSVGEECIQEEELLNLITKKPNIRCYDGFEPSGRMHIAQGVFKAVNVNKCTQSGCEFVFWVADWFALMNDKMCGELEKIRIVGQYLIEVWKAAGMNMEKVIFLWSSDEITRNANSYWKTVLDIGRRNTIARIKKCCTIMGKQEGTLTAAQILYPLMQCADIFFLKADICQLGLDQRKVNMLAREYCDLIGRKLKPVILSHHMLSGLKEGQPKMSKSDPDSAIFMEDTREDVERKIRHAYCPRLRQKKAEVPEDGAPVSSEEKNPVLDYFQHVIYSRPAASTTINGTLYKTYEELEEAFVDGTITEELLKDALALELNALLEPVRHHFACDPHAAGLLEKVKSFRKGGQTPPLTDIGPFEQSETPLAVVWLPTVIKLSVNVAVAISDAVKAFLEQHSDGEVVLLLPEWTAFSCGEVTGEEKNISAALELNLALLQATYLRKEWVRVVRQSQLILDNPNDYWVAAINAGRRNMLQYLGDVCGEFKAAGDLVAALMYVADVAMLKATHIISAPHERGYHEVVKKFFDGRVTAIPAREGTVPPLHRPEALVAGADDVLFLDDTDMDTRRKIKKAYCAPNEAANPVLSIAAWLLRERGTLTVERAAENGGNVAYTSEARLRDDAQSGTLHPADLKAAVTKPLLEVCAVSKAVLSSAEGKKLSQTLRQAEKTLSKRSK

[8] = target: T4, Tyrosyl-tRNA synthetase, putative (Trypanosoma cruzi (strain CL Brener)); experiment: Trypanosoma cruzi tyrosyl tRNA synthetase (TcYRS) SOP; assay type: functional; conditions: 30 µM
[9] = target: Chromo domain-containing protein 1 (Saccharomyces cerevisiae (strain ATCC 204508 / S288c) (Baker's yeast)) (UniProt P32657); experiment: ScCHD-1 Enzyme Inhibition Assay; assay type: functional; conditions: 30 µM; note: in the data most compounds retested in dose-response had high values
Chain of Chromo domain-containing protein 1 (Saccharomyces cerevisiae (strain ATCC 204508 / S288c) (Baker's yeast)) (P32657 whole entry, the tested form may be a part): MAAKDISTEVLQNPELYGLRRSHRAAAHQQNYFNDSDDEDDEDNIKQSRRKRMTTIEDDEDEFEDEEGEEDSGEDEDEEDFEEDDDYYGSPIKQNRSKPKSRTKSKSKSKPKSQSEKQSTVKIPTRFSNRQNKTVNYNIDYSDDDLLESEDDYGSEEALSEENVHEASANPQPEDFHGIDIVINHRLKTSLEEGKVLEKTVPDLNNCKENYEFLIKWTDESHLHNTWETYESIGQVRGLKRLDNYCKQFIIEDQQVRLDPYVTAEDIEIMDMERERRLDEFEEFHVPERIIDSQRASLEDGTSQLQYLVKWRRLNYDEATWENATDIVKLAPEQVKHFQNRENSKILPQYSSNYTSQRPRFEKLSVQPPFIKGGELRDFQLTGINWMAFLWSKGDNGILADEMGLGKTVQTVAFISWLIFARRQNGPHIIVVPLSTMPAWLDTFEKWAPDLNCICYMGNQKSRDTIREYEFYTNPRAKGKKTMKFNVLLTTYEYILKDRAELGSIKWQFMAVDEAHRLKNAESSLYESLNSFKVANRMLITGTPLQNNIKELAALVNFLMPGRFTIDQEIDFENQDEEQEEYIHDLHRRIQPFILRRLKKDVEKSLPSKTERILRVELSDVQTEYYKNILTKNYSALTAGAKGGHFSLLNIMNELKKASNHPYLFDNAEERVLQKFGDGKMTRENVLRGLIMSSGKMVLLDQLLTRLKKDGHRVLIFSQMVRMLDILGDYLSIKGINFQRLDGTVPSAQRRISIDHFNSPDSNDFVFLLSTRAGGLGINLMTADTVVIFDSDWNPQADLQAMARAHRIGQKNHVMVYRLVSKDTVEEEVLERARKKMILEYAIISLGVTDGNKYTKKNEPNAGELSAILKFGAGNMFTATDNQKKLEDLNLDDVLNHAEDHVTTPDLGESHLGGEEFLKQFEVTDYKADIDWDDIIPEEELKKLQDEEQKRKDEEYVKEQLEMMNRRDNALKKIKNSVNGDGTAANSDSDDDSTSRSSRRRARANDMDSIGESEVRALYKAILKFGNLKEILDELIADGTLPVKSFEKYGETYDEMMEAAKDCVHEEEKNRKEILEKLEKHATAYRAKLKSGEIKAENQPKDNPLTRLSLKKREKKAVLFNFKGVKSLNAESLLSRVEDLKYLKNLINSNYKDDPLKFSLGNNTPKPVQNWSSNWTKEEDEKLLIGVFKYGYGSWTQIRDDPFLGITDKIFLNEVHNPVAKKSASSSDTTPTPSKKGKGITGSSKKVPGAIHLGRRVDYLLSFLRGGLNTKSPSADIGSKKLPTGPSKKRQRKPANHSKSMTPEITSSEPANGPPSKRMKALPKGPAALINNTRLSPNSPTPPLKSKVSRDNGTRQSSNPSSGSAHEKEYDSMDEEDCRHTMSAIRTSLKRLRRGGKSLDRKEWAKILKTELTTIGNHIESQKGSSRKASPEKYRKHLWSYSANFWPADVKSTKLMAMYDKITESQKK

| Compound | Percent Effect [1] | Percent Effect [2] | Percent Effect [3] | Percent Effect [4] | Percent Effect (Trypanosoma cruzi) | Percent Effect [5] | Percent Effect [6] | Percent Effect (Homo sapiens) | Percent Effect [7] | Percent Effect [8] | Percent Effect [9] |
| --- | --- | --- | --- | --- | --- | --- | --- | --- | --- | --- | --- |
| Cc1cnn(CC(C)NCc2csc(-c3ccco3)n2)c1 (configuration not stated) | -3.81% | -3.8% | 10.6% | -3.77% | -5.44% | -3.66% | 10.1% | 18.9% | 11.5% | 2.53% | -23.7% |
| c1cnnc(N2CCCC2CNc2ncnc3ccccc23)c1 (configuration not stated) | -3.22% | -3.8% | 9.15% | -3.44% | -4.41% | 4.09% | 9.61% | 36% | 25% | 27.9% | -16.5% |
| Cc1nc2cc(C(=O)N3CCCC(n4cncn4)C3)ccc2n1C (configuration not stated) | -4.14% | 5.41% | -2.29% | 11.4% | 9.75% | -0.924% | -5.21% | 0.593% | 3.96% | 13.4% | -2.87% |
| O=C(COc1ccc(C(F)(F)F)cc1)NS(=O)(=O)c1cccnc1 | -0.269% | 0% | 4.15% | -3.63% | -1.5% | 0.383% | 3.84% | -6.19% | -1.47% | -4.88% | 4.47% |
| Cc1cncc(C(=O)N2CCCCC2c2nc(C)cs2)c1 (configuration not stated) | -4.34% | -36.4% | -2.13% | 4.39% | 8.99% | 3.92% | 9.29% | 16.2% | 9.71% | 21.9% | -10.7% |
| CC(C)c1n[nH]c(C2CN(C(=O)CCn3ccccc3=O)CCO2)n1 (configuration not stated) | -3.88% | 1.27% | 3.8% | -2.89% | -3.18% | -2.37% | 2.92% | -3.42% | 3.12% | 7.59% | -5.25% |
| O=S(=O)(Cc1ccccc1F)NCCCN1CCCCC1 | -5.56% | 2.67% | -0.488% | 18.2% | 1.66% | -1.04% | 3.49% | -24.3% | 1.64% | 1.24% | -4.29% |
| Cc1noc(Cl)c1CCC(=O)N1CCCCC1Cn1cccn1 (configuration not stated) | -5.73% | 5.26% | 1.98% | -0.589% | 1.85% | -2.37% | 9.3% | -6.24% | 3.19% | 5.2% | -7.11% |
| COc1ncccc1C(=O)N1CCCC(c2cc(C)[nH]n2)C1 (configuration not stated) | -4.92% | 0% | -0.772% | -1.9% | -0.66% | -0.802% | 1.8% | 10.4% | 1.48% | -6.17% | 1.58% |
| COCCO[C@H]1CCN(Cc2cccs2)[C@H]1Cc1cccnc1 | -3.38% | 0% | -12.3% | 20.5% | 6.35% | -1.24% | 11.6% | 0.814% | 3.23% | 6.17% | -1.24% |
| Cc1nc(CN2CCCC(N(C)CCc3cccs3)C2)no1 (configuration not stated) | -2.72% | 12.5% | -8.86% | 8.38% | -1.65% | 2.21% | 11.4% | 10.9% | 7.37% | 2.56% | -2.19% |
| Fc1cnc(N2C[C@H]3CCC[C@@]3(COc3ccccn3)C2)nc1 | -1.64% | 1.33% | 6.16% | 4.78% | -3.93% | -1.94% | 10.5% | -10.5% | 5.29% | 2.56% | -5.06% |
| Cc1nnc(N2CCC(CN(C)C(C)C)CC2)c(C#N)c1C | -4.73% | 2.6% | -19% | -13.1% | 9.89% | -4% | 3.64% | 4.7% | 3.81% | 11.8% | -23.4% |
| CN(CCO)Cc1nnc(C2CCN(C3CCCCC3)CC2)n1C | -3.52% | 8% | 0.423% | -0.412% | -3.41% | 2.08% | 18.1% | 10.8% | 2.73% | 11.1% | -6.36% |
| COc1cccc(CNc2nc(O)cc(C3CC(=O)N(C)C3)n2)c1 (configuration not stated) | 1.85% | 12.2% | 4.37% | 1.72% | -4.35% | 2.09% | 16.7% | 14.9% | 5.38% | -1.3% | -11.6% |
| COCCOc1ccc(NC(=O)C2CCC2)cn1 | -2.7% | 17.7% | 1.58% | -6% | 0.85% | 5.7% | 15.6% | -2.54% | 9.36% | 16.5% | -6.65% |
| Cc1ccc(C(CNCc2ccncc2)N2CCOCC2)s1 (configuration not stated) | -9.26% | -2.7% | -3.34% | 21.5% | -2.73% | 1.67% | 17.8% | 18.3% | 1.98% | -1.22% | -7.13% |
| O=C(Cc1ccc(F)cc1)NCCNCC1CNc2ccnn2C1 (configuration not stated) | -1.32% | 18.9% | -4.44% | 24.8% | 10.8% | 10% | 6.72% | 2.03% | 8.99% | 17.1% | -7.92% |
| CCC(C)(C)NC(=O)Cn1nc(C)nc1-c1cccc(C)c1 | -4.79% | 20.8% | 3.98% | -4.39% | -3% | 1.07% | 7.26% | 14.5% | 9.71% | 21.9% | -6.87% |
| O=C(Nc1cnn(CCN2CCOCC2)c1)c1cc(F)ccc1F | -1.54% | 7.89% | -3.4% | 20.5% | -1.32% | 1.53% | -3.17% | -12.4% | 4.41% | 9.76% | 3.02% |
| Cc1ccc(C(=O)NCCCNS(C)(=O)=O)c(=O)[nH]1 | -3.74% | 16.2% | -2.72% | 4.72% | 2.54% | 5% | 22.4% | -1.74% | 10.9% | 18.3% | -7.91% |
| Cc1cccc(C2(CNC(=O)CCNS(C)(=O)=O)CCCC2)c1 | -6.74% | 15.2% | -3.25% | 11.3% | 4.44% | -11% | 6.31% | -4.41% | 5.42% | 8.86% | -5.61% |
